In PubChem BioAssay (NCATS):
Where “and” joins values, the source holds several entries; their conditions need not be identical. Equal entries are not always repeated. Records with an inconclusive call do not appear. Calls of active or inactive are those of the source. Calls follow the shape of the dose curve; as a rule, active = well fitted cell-killing curve with a large enough effect; inconclusive = small, poorly fitted or top-dose-only effect, or effect the other way; inactive = no such curve, though single readings can be large or run the other way.

Assay: Viability qHTS for spleen associated tyrosine kinase inhibitor (SYKi) naive MV4-11 cells (AID 1963823); also: nearly all actives have a fitted effect of over 40% in size
Details: MV4-11 AML viability, CellTiter-Glo luminescence, 72 h; series mostly up to 45 µM; viability (% of control): at the top concentration
Outline: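 Luminescence from CellTiter-Glo, developed 10 min at room temperature, gave viability of MV4-11 cells never exposed to SYK inhibitor. Cells (500/well) had been incubated with compounds for 72 hr under standard culture conditions.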
Potency is read from the fitted curve at half-maximal effect.

SMILES | Potency | viability (% of control)
C[C@@H](CN1CCC(n2c(=O)[nH]c3cc(Cl)ccc32)CC1)NC(=O)c1ccc2ccccc2c1 | 20.6 µM (active) | –
CC(C)S(=O)(=O)c1ccc2nccc(Nc3ccc4scnc4c3)c2c1 | 8.2 µM (active) | –
CN[C@H]1CN(c2ccc3c(=O)c(C(=O)O)cn(-c4nccs4)c3n2)C[C@@H]1OC | 0.605 µM (active) | –
C/C1=C\CCC2=CC(OC2=O)C(C)(C)/C=C/C1=O (stereo not given) | 4.61 µM (active) | –
C/C=C/C=C/C=C/C(=O)O[C@@H]1[C@@H](OC)C2=C(C(=O)N(C(C)C(=O)O)C2)[C@@]2(C)CCCC(C)(C)[C@H]12 (stereo not given in full) | – | 70.5% [at 17.3 µM] (inactive)
C=C1C(=O)OC2/C=C(\CO)CC/C=C(\C=O)C(O)C(OC(=O)C(C)CC)C12 (stereo not given) | 2.02 µM (active) | –
CC(C)=C1CC2[C@](C)(CC[C@@H](OC(=O)C3(C)OC3C)[C@@]2(C)O)CC1=O (stereo not given in full) | – | 71.5% (inactive)
COc1cc(/C=C/C(=O)N2CCN(CC(=O)N3CCCC3)CC2)cc(OC)c1OC | – | 80.3% (inactive)
C=CS(=O)(=O)NC1CCN(C(=O)CNc2cc(I)c(Cl)cc2OC)CC1 | 3.26 µM (active) | –
CC(=O)OC1C(O)C(C)(O)C(/C=C/C(=O)O)C2(C)CCCC(C)(C)C12 (stereo not given) | – | 55.1% (inactive)
CCN1CCN(Cc2ccc(NC(=O)c3ccc(C)c(Oc4ccnc5[nH]ccc45)c3)cc2C(F)(F)F)CC1 | 0.0255 µM (active) | –
CCNC(=O)[C@@H]1CCCN1C(=O)[C@H](CCCN=C(N)N)NC(=O)[C@H](CC(C)C)NC(=O)[C@@H](C)NC(=O)[C@H](Cc1ccc(O)cc1)NC(=O)[C@H](CO)NC(=O)[C@H](Cc1c[nH]c2ccccc12)NC(=O)[C@H](Cc1cnc[nH]1)NC(=O)[C@@H]1CCC(=O)N1 | – | 75.4% [at 17.3 µM] (inactive)
C[C@@H]1C[C@@H](O)[C@@]23CO[C@@H](O)[C@@H]2CCC[C@@H]3[C@@]12C[C@@H](c1ccoc1)OC2=O | – | 74.1% (inactive)
COC(=O)C1=CO[C@@H](O[C@@H]2O[C@H](CO)[C@@H](O)[C@H](O)[C@H]2O)[C@@H]2[C@@H](C(=O)OC)[C@@H](O)C(O)[C@H]12 (stereo not given in full) | – | 78.1% [at 17.3 µM] (inactive)
COc1cc(C2Oc3c(OC)cc(CCCO[C@@H]4O[C@H](CO)[C@@H](O)[C@H](O)[C@H]4O)cc3C2CO)ccc1O (stereo not given in full) | – | 58.1% [at 17.3 µM] (inactive)
OCC1=CC[C@@H]2C=CO[C@@H](O[C@@H]3O[C@H](CO)[C@@H](O)[C@H](O)[C@H]3O)[C@H]12 | – | 85.7% (inactive)
C[C@@H]1[C@H](O)[C@@H]2OC(=O)C3=C2[C@H](CCC3)[C@@]12C[C@@H](c1ccoc1)OC2=O | – | 77% (inactive)
Cc1nnc(-c2sc(NC(=O)[C@H](C(C)C)n3c(=O)[nH]c4ccccc4c3=O)nc2C)o1 | – | 77.3% (inactive)
CC1NC(=O)C(Cc2c[nH]c3ccccc23)NC1=O (stereo not given) | – | 71.2% (inactive)
O=C(O)c1ccc(S(=O)(=O)N(Cc2ccc(OC(F)(F)F)cc2)c2ncc(C(F)(F)F)cc2Cl)cc1 | 20.6 µM (active) | –

SMILES | Potency | viability (% of control)
CC1=C(C(=O)O)/C(=C\CO[C@@H]2O[C@H](CO)[C@@H](O)[C@H](O)[C@H]2O)C(OC(=O)/C=C/c2ccc(O)cc2)C1 (stereo not given in full) | – | 75.2% [at 17.3 µM] (inactive)
CC1(C)CCC2(C(=O)O)C(O)CC3(C)C(=CCC4C5(C)CCC(OC6OC(CO)C(O)C(O)C6OC6OC(CO)C(O)C(O)C6OC6OCC(O)(CO)C6O)C(C)(C)C5CCC43C)C2C1 (stereo not given) | – | 68.6% [at 9.25 µM] (inactive)
COc1ccc(-c2cnc3ccc(NCc4ccc(S(N)(=O)=O)cc4)nn23)cc1OC | 0.92 µM (active) | –
C/C=C(\C)C(=O)O[C@H]1C=CC(=O)O[C@H]1/C=C/[C@H](O)[C@@H](C)O | 9.2 µM (active) | –
CN(CC(=O)N(Cc1ccc(C2CCCCC2)cc1)c1ccc(C(=O)O)cc1)S(=O)(=O)c1c(F)c(F)c(F)c(F)c1F | 1.84 µM (active) | –
C/C=C(\C)C(=O)OC[C@H]1O[C@@H](O[C@H]2[C@@H](O[C@H]3O[C@H](CO)[C@@H](O)[C@H](O)[C@H]3O[C@@H]3O[C@H](CO)[C@@H](O)[C@H](O)[C@H]3O)O[C@H](COC(=O)/C(C)=C/C)[C@@H](O)[C@@H]2O)[C@H](O)[C@@H](O)[C@@H]1O | – | 81.8% [at 9.25 µM] (inactive)
O=C(NCCO)c1cc(C(=O)NCCO)cc(C(=O)NCCO)c1 | – | 67.1% (inactive)
CCCOc1ccc(-c2nc(OC)c3ccccc3n2)cc1 | – | 77.2% (inactive)
C[C@@H]1[C@H]2[C@H](O[C@@H]3O[C@H](CO)[C@@H](O)[C@H](O)[C@H]3O)OC=C(C(=O)O)[C@H]2C[C@@H]1O | – | 68.6% (inactive)
COc1ccc(CN2CCN(C(c3ccc(F)cc3)c3ccc(F)cc3)CC2)c(OC)c1OC | 15 µM (active) and 14.6 µM (active) | –
N#C/C(=C\c1ccc(O)c(O)c1)C(=O)NCCCc1ccccc1 | 8.2 µM (active) | –
O=C(O[C@@H]1O[C@H](CO)[C@@H](O)[C@H](O)[C@H]1O)c1c(O)cc(O)cc1/C=C/c1ccccc1 | – | 95.3% [at 17.3 µM] (inactive)
C=C(C(=O)OC)C1C(O)CC2(C)C(=O)CCC(O)(CO)C2C1O (stereo not given) | – | 89.3% (inactive)
CC(C)C(CO)Nc1nc(Nc2cc(N)cc(Cl)c2)c2ncn(C(C)C)c2n1 (stereo not given) | 0.517 µM (active) | –
CN(C)CCCOc1ccc(-c2ccc3ncc4c(c3c2)n(C2CCOCC2)c(=O)n4C)cn1 | 1.15 µM (active) | –
O=C1C(Cc2ccc(O)cc2)N2C(=O)CCN(C(=O)NCc3ccccc3)C2CN1Cc1cccc2ccccc12 (stereo not given) | 1.46 µM (active) | –
CC1(C)CCCC2(C)C(CO)C3CCC2C31 (stereo not given) | – | 88.2% (inactive)
O=C(Nc1cc(-c2ccccc2)nn1-c1ccccc1)c1ccc([N+](=O)[O-])cc1 | – | 76% (inactive)
CC1(C)C(=O)N2c3ccccc3C(O)(CC(C(=O)O)n3cnc4ccccc4c3=O)C2N1O (stereo not given) | – | 70.5% [at 17.3 µM] (inactive)
CC1(C)CC[C@]2(C(=O)O[C@@H]3O[C@H](CO)[C@@H](O)[C@H](O)[C@H]3O)CC[C@]3(C)C(=CCC4[C@@]5(C)C[C@@H](O)[C@H](O)[C@@](C)(CO)C5CC[C@]43C)C2C1 (stereo not given in full) | – | 74.2% [at 17.3 µM] (inactive)
